# From the supplement of paper PMC4466140
# B1: unnamed (peptide)
# chain: RRTRLRPPTPLSQLL
# Target: AgAbp1
# Assay: SPOT peptide array binding signal intensity (averaged, normalized) (arbitrary units (background-subtracted, floor 0; scale differs between SH3 domains)); higher = stronger binding of the SH3 domain to the peptide
# Experimental: (§1)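 GST-tagged SH3 domains from S. cerevisiae (Sc), A. gossypii (Ag), C. albicans (Ca) and S. pombe (Sp) were incubated at 10 ug/ml overnight at 4 C on cellulose SPOT membranes carrying 292 synthetic 15-mer peptides mined from the S. cerevisiae proteome (cysteines replaced by serines). Binding was detected with anti-GST antibody, HRP secondary and chemiluminescence, quantified with Genespotter, and reported as normalized spot intensities averaged over biological replicates.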
row,Binder,SPOT peptide array binding signal intensity
1,B1,31.5

# Target: AgBbc1
# Assay: as above
# Experimental: as §1
row,Binder,SPOT peptide array binding signal intensity
1,B1,145

# Target: AgBem1-D1
# Assay: as above
# Experimental: as §1
row,Binder,SPOT peptide array binding signal intensity
1,B1,113

# Target: AgBzz1-D1
# Assay: as above
# Experimental: as §1
row,Binder,SPOT peptide array binding signal intensity
1,B1,80.8

# Target: AgBzz1-D2
# Assay: as above
# Experimental: as §1
row,Binder,SPOT peptide array binding signal intensity
1,B1,45.5

# Target: AgCyk3
# Assay: as above
# Experimental: as §1
row,Binder,SPOT peptide array binding signal intensity
1,B1,1.5

# Target: AgFus1
# Assay: as above
# Experimental: as §1
row,Binder,SPOT peptide array binding signal intensity
1,B1,1120

# Target: AgHof1
# Assay: as above
# Experimental: as §1
row,Binder,SPOT peptide array binding signal intensity
1,B1,123

# Target: AgHse1
# Assay: as above
# Experimental: as §1
row,Binder,SPOT peptide array binding signal intensity
1,B1,866

# Target: AgLsb1
# Assay: as above
# Experimental: as §1
row,Binder,SPOT peptide array binding signal intensity
1,B1,154

# Target: AgLsb4
# Assay: as above
# Experimental: as §1
row,Binder,SPOT peptide array binding signal intensity
1,B1,100

# Target: AgMyo5
# Assay: as above
# Experimental: as §1
row,Binder,SPOT peptide array binding signal intensity
1,B1,1.75

# Target: AgNbp2
# Assay: as above
# Experimental: as §1
row,Binder,SPOT peptide array binding signal intensity
1,B1,204

# Target: AgRvs167
# Assay: as above
# Experimental: as §1
row,Binder,SPOT peptide array binding signal intensity
1,B1,15.2

# Target: AgSho1
# Assay: as above
# Experimental: as §1
row,Binder,SPOT peptide array binding signal intensity
1,B1,64

# Target: AgSla1-D1-D2
# Assay: as above
# Experimental: as §1
row,Binder,SPOT peptide array binding signal intensity
1,B1,93

# Target: AgSla1-D3
# Assay: as above
# Experimental: as §1
row,Binder,SPOT peptide array binding signal intensity
1,B1,5

# Target: CaAbp1-D1
# Assay: as above
# Experimental: as §1
row,Binder,SPOT peptide array binding signal intensity
1,B1,218

# Target: CaAbp1-D2
# Assay: as above
# Experimental: as §1
row,Binder,SPOT peptide array binding signal intensity
1,B1,133

# Target: CaBbc1
# Assay: as above
# Experimental: as §1
row,Binder,SPOT peptide array binding signal intensity
1,B1,333

# Target: CaBem1-D1
# Assay: as above
# Experimental: as §1
row,Binder,SPOT peptide array binding signal intensity
1,B1,192

# Target: CaBzz1-D1
# Assay: as above
# Experimental: as §1
row,Binder,SPOT peptide array binding signal intensity
1,B1,233

# Target: CaBzz1-D2
# Assay: as above
# Experimental: as §1
row,Binder,SPOT peptide array binding signal intensity
1,B1,76.8

# Target: CaCyk3
# Assay: as above
# Experimental: as §1
row,Binder,SPOT peptide array binding signal intensity
1,B1,88.5

# Target: CaFus1
# Assay: as above
# Experimental: as §1
row,Binder,SPOT peptide array binding signal intensity
1,B1,1050

# Target: CaHof1
# Assay: as above
# Experimental: as §1
row,Binder,SPOT peptide array binding signal intensity
1,B1,7.63e-06

# Target: CaHse1
# Assay: as above
# Experimental: as §1
row,Binder,SPOT peptide array binding signal intensity
1,B1,60.6

# Target: CaLsb1
# Assay: as above
# Experimental: as §1
row,Binder,SPOT peptide array binding signal intensity
1,B1,0.5

# Target: CaLsb4
# Assay: as above
# Experimental: as §1
row,Binder,SPOT peptide array binding signal intensity
1,B1,307

# Target: CaMyo5
# Assay: as above
# Experimental: as §1
row,Binder,SPOT peptide array binding signal intensity
1,B1,4

# Target: CaNbp2
# Assay: as above
# Experimental: as §1
row,Binder,SPOT peptide array binding signal intensity
1,B1,512

# Target: CaRvs167
# Assay: as above
# Experimental: as §1
row,Binder,SPOT peptide array binding signal intensity
1,B1,40.8

# Target: CaRvs167-3
# Assay: as above
# Experimental: as §1
row,Binder,SPOT peptide array binding signal intensity
1,B1,16.5

# Target: CaSho1
# Assay: as above
# Experimental: as §1
row,Binder,SPOT peptide array binding signal intensity
1,B1,526

# Target: CaSla1-D1-D2
# Assay: as above
# Experimental: as §1
row,Binder,SPOT peptide array binding signal intensity
1,B1,574

# Target: CaSla1-D3
# Assay: as above
# Experimental: as §1
row,Binder,SPOT peptide array binding signal intensity
1,B1,12.9

# Target: ScAbp1
# Assay: as above
# Experimental: as §1
row,Binder,SPOT peptide array binding signal intensity
1,B1,70.5

# Target: ScBbc1
# Assay: as above
# Experimental: as §1
row,Binder,SPOT peptide array binding signal intensity
1,B1,61.6

# Target: ScBem1-D1
# Assay: as above
# Experimental: as §1
row,Binder,SPOT peptide array binding signal intensity
1,B1,111

# Target: ScBzz1-D1
# Assay: as above
# Experimental: as §1
row,Binder,SPOT peptide array binding signal intensity
1,B1,42

# Target: ScBzz1-D2
# Assay: as above
# Experimental: as §1
row,Binder,SPOT peptide array binding signal intensity
1,B1,26.2

# Target: ScCyk3
# Assay: as above
# Experimental: as §1
row,Binder,SPOT peptide array binding signal intensity
1,B1,83.8

# Target: ScFus1
# Assay: as above
# Experimental: as §1
row,Binder,SPOT peptide array binding signal intensity
1,B1,722

# Target: ScHof1
# Assay: as above
# Experimental: as §1
row,Binder,SPOT peptide array binding signal intensity
1,B1,4.5

# Target: ScHse1
# Assay: as above
# Experimental: as §1
row,Binder,SPOT peptide array binding signal intensity
1,B1,1120

# Target: ScLsb1
# Assay: as above
# Experimental: as §1
row,Binder,SPOT peptide array binding signal intensity
1,B1,63

# Target: ScLsb2
# Assay: as above
# Experimental: as §1
row,Binder,SPOT peptide array binding signal intensity
1,B1,5.5

# Target: ScLsb3
# Assay: as above
# Experimental: as §1
row,Binder,SPOT peptide array binding signal intensity
1,B1,1130

# Target: ScLsb4
# Assay: as above
# Experimental: as §1
row,Binder,SPOT peptide array binding signal intensity
1,B1,37.8

# Target: ScMyo3
# Assay: as above
# Experimental: as §1
row,Binder,SPOT peptide array binding signal intensity
1,B1,≤ 0

# Target: ScMyo5
# Assay: as above
# Experimental: as §1
row,Binder,SPOT peptide array binding signal intensity
1,B1,4.12

# Target: ScNbp2
# Assay: as above
# Experimental: as §1
row,Binder,SPOT peptide array binding signal intensity
1,B1,727

# Target: ScPex13
# Assay: as above
# Experimental: as §1
row,Binder,SPOT peptide array binding signal intensity
1,B1,16.2

# Target: ScRvs167
# Assay: as above
# Experimental: as §1
row,Binder,SPOT peptide array binding signal intensity
1,B1,148

# Target: ScSho1
# Assay: as above
# Experimental: as §1
row,Binder,SPOT peptide array binding signal intensity
1,B1,1180

# Target: ScSla1-D1-D2
# Assay: as above
# Experimental: as §1
row,Binder,SPOT peptide array binding signal intensity
1,B1,2070

# Target: ScSla1-D3
# Assay: as above
# Experimental: as §1
row,Binder,SPOT peptide array binding signal intensity
1,B1,3.38

# Target: SpAbp1-D1
# Assay: as above
# Experimental: as §1
row,Binder,SPOT peptide array binding signal intensity
1,B1,20.5

# Target: SpBbc1
# Assay: as above
# Experimental: as §1
row,Binder,SPOT peptide array binding signal intensity
1,B1,14.8

# Target: SpBzz1-D1
# Assay: as above
# Experimental: as §1
row,Binder,SPOT peptide array binding signal intensity
1,B1,486

# Target: SpBzz1-D2
# Assay: as above
# Experimental: as §1
row,Binder,SPOT peptide array binding signal intensity
1,B1,≤ 0

# Target: SpCyk3
# Assay: as above
# Experimental: as §1
row,Binder,SPOT peptide array binding signal intensity
1,B1,4

# Target: SpHof1
# Assay: as above
# Experimental: as §1
row,Binder,SPOT peptide array binding signal intensity
1,B1,406

# Target: SpHof1-2
# Assay: as above
# Experimental: as §1
row,Binder,SPOT peptide array binding signal intensity
1,B1,61.6

# Target: SpHof1-3
# Assay: as above
# Experimental: as §1
row,Binder,SPOT peptide array binding signal intensity
1,B1,610

# Target: SpHse1
# Assay: as above
# Experimental: as §1
row,Binder,SPOT peptide array binding signal intensity
1,B1,460

# Target: SpLsb1
# Assay: as above
# Experimental: as §1
row,Binder,SPOT peptide array binding signal intensity
1,B1,87.8

# Target: SpLsb4
# Assay: as above
# Experimental: as §1
row,Binder,SPOT peptide array binding signal intensity
1,B1,615

# Target: SpMyo1
# Assay: as above
# Experimental: as §1
row,Binder,SPOT peptide array binding signal intensity
1,B1,12.1

# Target: SpNbp2
# Assay: as above
# Experimental: as §1
row,Binder,SPOT peptide array binding signal intensity
1,B1,184

# Target: SpPex13
# Assay: as above
# Experimental: as §1
row,Binder,SPOT peptide array binding signal intensity
1,B1,12.8

# Target: SpRvs167
# Assay: as above
# Experimental: as §1
row,Binder,SPOT peptide array binding signal intensity
1,B1,24.8

# Target: SpSla1-D1-D2
# Assay: as above
# Experimental: as §1
row,Binder,SPOT peptide array binding signal intensity
1,B1,53

# Target: SpSla1-D3
# Assay: as above
# Experimental: as §1
row,Binder,SPOT peptide array binding signal intensity
1,B1,8
